Test results as given in PubChem BioAssay (NCATS).
Values without a mark were called inactive. Records with an inconclusive call do not appear. Activity calls are given as the source filed them. Unless noted, calls follow the shape of the dose curve; as a rule, active = well fitted curve in either direction with a large enough effect (not every such curve was filed as active); inconclusive = small, poorly fitted or top-dose-only effect, or another doubt; inactive = flat fitted curve, though single readings scatter.

Columns and labels:
[1] = biological target: Lysosomal acid glucosylceramidase (Homo sapiens) (UniProt P04062); test: Glucocerebrosidase-p2 (AID 348; in the data active = potency below about 10 µM; also: potency is read from the fitted curve at half-maximal effect); details: purified GBA, blue fluorogenic substrate, 40 min
Outline: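 Compounds titrated from 0.6 nM upwards against 0.2 nM enzyme in pH 5.9 citric acid/KH2PO4, taurocholate, tween-20; blue fluorogenic substrate 80 uM, 40 min room temperature, stopped and read Ex 365/Em 440 for AC50.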

[2] = AP1 Signaling Pathway (AID 357); details: ME-180 AP-1-bla reporter, EGF-induced, beta-lactamase ratio, 5 h; at 7.69 µM (top of the series) unless noted;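 also: ME-180 reporter cells stimulated with EGF at its EC50 level; % is scaled to controls: 0 for no effect and ±100 for the full control effect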
Outline: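 Titration-series screen for positive or negative modulators of EC50 EGF-induced signaling in ME-180 cells carrying an AP-1-driven beta-lactamase reporter. After 5 hours at 37 degrees Celsius, CCF4 460nm/530nm emission ratio gave %Activity; AC50 values derived.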

[3] = NFAT Signaling Pathway (AID 444); details: Jurkat NFAT-bla M1, carbachol, beta-lactamase ratio, 5 h; at 7.69 µM (top of the series) unless noted;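 also: carbachol stimulus at about its EC50 of 1 µM final; % is scaled to controls: 0 for no effect and ±100 for the full control effect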
Outline: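 Jurkat cells with NFAT-driven β-lactamase reporter and co-expressed M1 receptor, stimulated with carbachol (final 1 uM, ~EC50), compound titration, 5 h at 37 °C. CCF4 loaded 1 h at RT; 460/530 nm ratio gave %activity and AC50.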

[4] = Stat Signaling Pathway (AID 446); details: ME-180 SIE beta-lactamase reporter, IL-6 stimulated, 5 h; at 7.69 µM (top of the series) unless noted;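 also: ME-180 cervical cancer cells given 40 pM IL-6 alongside compound; SIE-controlled beta-lactamase reporter measured as 460/530 nm FRET emission ratio; % is scaled to controls: 0 for no effect and ±100 for the full control effect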
Outline: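 Reporter line: ME-180 cervical carcinoma, SIE-beta-lactamase. Treatment: compound with 40 pM IL-6, 5 hrs, 37 C, in low-serum OPTI-MEM with 10 mM HEPES pH 7.3. Detection: 460/530 nm fluorescence.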

[5] = biological target: Glucocorticoid receptor (Homo sapiens) (UniProt P04150); test: GR-EFC Redistribution (AID 451; calls by dose curve; also: potency is read from the fitted curve at half-maximal effect); details: CHO-K1 GR-EFC translocation, beta-gal luminescence, 2 h
Outline: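 CHO-K1 cells expressing nuclear EA and GR-ED fragments of b-gal; compounds titrated up to 46 uM final, 2 h at 37 C. GR nuclear translocation read as complemented b-gal luminescence after 1 h RT detection.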

[6] = biological target: Mitogen-activated protein kinase 10 (Mus musculus) (UniProt Q61831); test: JNK3 AlphaScreen Assay (AID 530); details: JNK3 lysate, c-Jun phosphorylation; series mostly up to 57.1 µM;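 also: kinase came from lysate of stimulated human HepG2 cells; signal reports phosphorylation of biotinylated GST-cJun 1-79 at Ser73 with 10 µM ATP; % is scaled to controls: 0 for no effect and ±100 for the full control effect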
Outline: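 qHTS format: compounds tested as titrations against IL-1beta/TNF-alpha-activated HepG2 lysate JNK3 with biotin-GST-cJun substrate and 10 uM ATP at room temperature. Loss of anti-phospho-cJun AlphaScreen signal indicates inhibition.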

[7] = biological target: 3',5'-cyclic-AMP phosphodiesterase 4B (Homo sapiens) (UniProt Q07343); test: qHTS Assay for Inhibitors of PDE-IV (AID 607; active = well fitted activation curve with a large enough effect in the main read-out, with a control signal flat, not every such curve was filed as active; also: % of control where 0% means no effect); details: HEK293 ACTOne CNG channel cells, membrane potential fluorescence; series mostly up to 22.9 µM
Outline: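 Cell-based read-out of cAMP via a modified cyclic nucleotide-gated channel and membrane potential dye (535/590 nm) in HEK293 cells expressing PDE4 endogenously. Compounds tested up to 22.9 uM final; 100 uM RO 20-1724 reference.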

[8] = biological target: Cytochrome P450 3A4 (Homo sapiens) (UniProt P08684); test: qHTS Assay for Inhibitors and Substrates of Cytochrome P450 3A4 (AID 884; active = well fitted curve in the direction sought with a large enough effect; an effect the other way counts as inactive or inconclusive; also: nearly all actives have a fitted effect of over 50% in size; also: potency is read from the fitted curve at half-maximal effect); details: recombinant CYP3A4, Luciferin-PPXE luminescence; series mostly up to 57.1 µM
Outline: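 20 nM human CYP3A4 with 25 uM Luciferin-PPXE (at KM) in 200 mM KPO4, preincubated 10 min with compound; NADPH regeneration started a 60 min RT reaction. Luciferin detected by luminescence, normalized to 57 uM ketoconazole as full inhibition.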

[9] = Primary qHTS for small molecule stabilizers of the endoplasmic reticulum resident proteome: Secreted ER Calcium Modulated Protein (SERCaMP) assay (AID 1508630; active = well fitted curve in the direction sought with a large enough effect; an effect the other way counts as inactive or inconclusive; also: % is scaled to controls: 0 for no effect and ±100 for the full control effect); details: SH-SY5Y GLuc-SERCaMP (Gaussia luciferase released on ER calcium loss) secretion, thapsigargin, luminescence; series mostly up to 38.4 µM
Outline: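 GLuc-SERCaMP-expressing SH-SY5Y cells, pretreated 16 h with compound, are challenged with thapsigargin to empty ER calcium stores; after 4 h, coelenterazine is added directly to the medium and luminescence is imaged.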

[10] = biological target: Cytochrome P450 2C19 (Homo sapiens) (UniProt P33261); test: qHTS Assay for Inhibitors and Substrates of Cytochrome P450 2C19 (AID 899; active = well fitted curve in the direction sought with a large enough effect; an effect the other way counts as inactive or inconclusive; also: nearly all actives have a fitted effect of over 60% in size; also: potency is read from the fitted curve at half-maximal effect); details: recombinant CYP2C19, luciferin-H EGE luminescence; series mostly up to 57.1 µM
Outline: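 Luminescent read-out of luciferin formed from Luciferin-H EGE (10uM, equal to KM). Enzyme 5nM in 50mM KPO4; compound added, 10 min at 37C, then NADPH regenerating system for 60 min at 37C. Full inhibition defined by 57uM ketoconazole.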

[11] = qHTS Assay for Identification of Small Molecule Agonists for Hypoxia Response Element Signaling Pathway (AID 914; active = well fitted activation curve with a large enough effect in the signal ratio, with a control signal flat, not every such curve was filed as active; the % refers to the signal ratio; also: % of control where 0% means no effect); details: ME-180 HRE-bla reporter, beta-lactamase ratio, CoCl2, 17 h; activation: hits give high values
Outline: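 ME-180 cells carrying an HRE-driven beta-lactamase reporter were treated with compounds in a titration series plus an EC50 level of CoCl2 for 17 h at 37 degrees Celsius; CCF4 readout as the 460nm/530nm ratio gave AC50 values.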

[12] = biological target: Cytochrome P450 3A4 (Homo sapiens) (UniProt P08684); test: qHTS Assay for Activators of Cytochrome P450 3A4 (AID 885; active = well fitted curve in the direction sought with a large enough effect; an effect the other way counts as inactive or inconclusive; also: nearly all actives have a fitted effect of over 65% in size); details: recombinant CYP3A4, Luciferin-PPXE luminescence, 60 min; series mostly up to 57.1 µM
Outline: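 Signal was normalized against complete inhibition by 57 uM ketoconazole. The reaction used 20nM CYP3A4 with 25uM Luciferin-PPXE, 10-min compound preincubation and a 60-min NADPH-supported step at RT.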

[13] = biological target: Cytochrome P450 2C9 (Homo sapiens) (UniProt P11712); test: qHTS Assay for Inhibitors and Substrates of Cytochrome P450 2C9 (AID 883; active = well fitted curve in the direction sought with a large enough effect; an effect the other way counts as inactive or inconclusive; also: potency is read from the fitted curve at half-maximal effect; nearly all actives have a fitted effect of over 60% in size); details: recombinant CYP2C9, luciferin-H luminescence, 60 min; series mostly up to 57.1 µM
Outline: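 10nM CYP2C9 + 100uM Luciferin-H (=KM), 25mM KPO4; cpd 10 min 37C; NADPH regen, 60 min 37C; stop/detect with P450 Glo-Buffer 20 min; luminescence. Norm. to 57uM sulphaphenazole as full inhibition.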

Chain of Cytochrome P450 2C19 (Homo sapiens) (P33261 whole entry, looked up): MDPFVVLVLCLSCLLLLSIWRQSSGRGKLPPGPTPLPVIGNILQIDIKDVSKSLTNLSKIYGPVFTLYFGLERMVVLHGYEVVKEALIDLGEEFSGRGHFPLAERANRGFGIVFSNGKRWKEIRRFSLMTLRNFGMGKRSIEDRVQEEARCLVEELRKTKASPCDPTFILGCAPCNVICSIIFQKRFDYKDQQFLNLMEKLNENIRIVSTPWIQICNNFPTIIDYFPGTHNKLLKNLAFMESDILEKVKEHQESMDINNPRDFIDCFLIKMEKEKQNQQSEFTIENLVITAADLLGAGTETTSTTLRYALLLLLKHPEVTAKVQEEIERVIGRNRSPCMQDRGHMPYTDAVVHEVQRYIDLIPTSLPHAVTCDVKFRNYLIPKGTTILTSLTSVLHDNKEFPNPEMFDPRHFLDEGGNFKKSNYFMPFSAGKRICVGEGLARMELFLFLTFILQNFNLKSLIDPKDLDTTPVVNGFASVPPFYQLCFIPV
Chain of 3',5'-cyclic-AMP phosphodiesterase 4B (Homo sapiens) (Q07343 whole entry, looked up): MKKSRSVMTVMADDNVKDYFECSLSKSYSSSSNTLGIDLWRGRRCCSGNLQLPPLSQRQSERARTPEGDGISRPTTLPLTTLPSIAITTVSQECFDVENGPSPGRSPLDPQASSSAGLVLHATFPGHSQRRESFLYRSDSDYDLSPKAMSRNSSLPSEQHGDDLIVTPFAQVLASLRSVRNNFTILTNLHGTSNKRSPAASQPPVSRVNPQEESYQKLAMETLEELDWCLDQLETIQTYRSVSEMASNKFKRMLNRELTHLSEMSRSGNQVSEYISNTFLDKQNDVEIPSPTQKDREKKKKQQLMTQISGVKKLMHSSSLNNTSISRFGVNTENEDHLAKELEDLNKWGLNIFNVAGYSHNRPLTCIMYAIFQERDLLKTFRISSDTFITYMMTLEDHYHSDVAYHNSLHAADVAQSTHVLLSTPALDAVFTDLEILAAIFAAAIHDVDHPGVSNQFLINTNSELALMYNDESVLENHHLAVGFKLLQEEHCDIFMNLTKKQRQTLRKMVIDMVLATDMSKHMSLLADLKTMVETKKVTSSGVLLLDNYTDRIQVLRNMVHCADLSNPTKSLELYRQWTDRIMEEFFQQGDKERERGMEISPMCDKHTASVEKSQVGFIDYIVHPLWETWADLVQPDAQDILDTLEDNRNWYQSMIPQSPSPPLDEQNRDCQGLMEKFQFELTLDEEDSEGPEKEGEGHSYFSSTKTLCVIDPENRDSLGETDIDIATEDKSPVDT
Chain of Glucocorticoid receptor (Homo sapiens) (P04150 whole entry, looked up, the tested form may be a part): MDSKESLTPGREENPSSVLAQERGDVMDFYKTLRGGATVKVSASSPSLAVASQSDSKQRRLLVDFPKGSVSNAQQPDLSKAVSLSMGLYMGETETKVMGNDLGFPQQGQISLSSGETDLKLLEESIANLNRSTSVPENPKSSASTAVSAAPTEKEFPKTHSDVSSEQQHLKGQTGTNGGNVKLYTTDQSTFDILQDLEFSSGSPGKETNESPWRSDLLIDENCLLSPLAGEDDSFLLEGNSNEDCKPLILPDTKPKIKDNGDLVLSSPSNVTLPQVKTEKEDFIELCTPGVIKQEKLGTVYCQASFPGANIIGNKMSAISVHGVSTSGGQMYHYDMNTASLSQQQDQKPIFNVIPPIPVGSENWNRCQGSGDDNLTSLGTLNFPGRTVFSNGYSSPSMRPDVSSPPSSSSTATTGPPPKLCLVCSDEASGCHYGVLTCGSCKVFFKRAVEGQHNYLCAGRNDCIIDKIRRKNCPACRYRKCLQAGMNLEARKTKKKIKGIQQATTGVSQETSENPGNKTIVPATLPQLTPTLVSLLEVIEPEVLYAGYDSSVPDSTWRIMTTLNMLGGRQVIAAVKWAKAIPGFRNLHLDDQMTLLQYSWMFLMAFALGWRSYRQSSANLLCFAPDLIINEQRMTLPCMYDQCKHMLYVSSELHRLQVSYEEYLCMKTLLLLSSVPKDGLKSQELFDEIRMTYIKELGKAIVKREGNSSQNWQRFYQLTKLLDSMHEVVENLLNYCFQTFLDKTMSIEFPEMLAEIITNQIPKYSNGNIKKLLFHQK
Chain of Cytochrome P450 3A4 (Homo sapiens) (P08684 whole entry, looked up): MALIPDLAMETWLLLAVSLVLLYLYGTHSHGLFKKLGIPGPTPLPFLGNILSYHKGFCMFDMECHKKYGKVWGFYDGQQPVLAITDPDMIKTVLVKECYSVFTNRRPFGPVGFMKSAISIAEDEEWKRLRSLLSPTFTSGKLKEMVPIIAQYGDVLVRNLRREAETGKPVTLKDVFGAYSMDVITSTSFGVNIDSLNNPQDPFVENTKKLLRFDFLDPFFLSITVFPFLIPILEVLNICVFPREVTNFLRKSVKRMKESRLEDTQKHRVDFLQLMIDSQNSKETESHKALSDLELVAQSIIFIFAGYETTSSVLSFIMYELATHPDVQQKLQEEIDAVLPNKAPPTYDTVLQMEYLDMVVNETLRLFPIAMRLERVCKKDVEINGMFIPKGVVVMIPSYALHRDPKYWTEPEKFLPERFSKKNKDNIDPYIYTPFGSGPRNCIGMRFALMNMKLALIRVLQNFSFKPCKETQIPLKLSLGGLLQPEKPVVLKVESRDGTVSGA
Chain of Lysosomal acid glucosylceramidase (Homo sapiens) (P04062 whole entry, looked up): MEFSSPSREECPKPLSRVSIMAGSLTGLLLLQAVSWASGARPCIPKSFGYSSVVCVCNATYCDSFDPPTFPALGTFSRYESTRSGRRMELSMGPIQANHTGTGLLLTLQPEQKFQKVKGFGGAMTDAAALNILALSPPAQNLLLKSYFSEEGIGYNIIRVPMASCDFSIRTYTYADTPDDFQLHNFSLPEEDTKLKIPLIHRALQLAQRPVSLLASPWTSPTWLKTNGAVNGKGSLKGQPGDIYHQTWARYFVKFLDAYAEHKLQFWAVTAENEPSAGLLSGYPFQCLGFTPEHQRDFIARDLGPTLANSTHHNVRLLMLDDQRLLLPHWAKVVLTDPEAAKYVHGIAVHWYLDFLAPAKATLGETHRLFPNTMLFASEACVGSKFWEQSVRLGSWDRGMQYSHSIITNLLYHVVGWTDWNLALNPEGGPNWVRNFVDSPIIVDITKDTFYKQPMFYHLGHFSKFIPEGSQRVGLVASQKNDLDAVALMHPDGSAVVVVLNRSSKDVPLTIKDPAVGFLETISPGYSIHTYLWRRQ
Chain of Cytochrome P450 2C9 (Homo sapiens) (P11712 whole entry, looked up): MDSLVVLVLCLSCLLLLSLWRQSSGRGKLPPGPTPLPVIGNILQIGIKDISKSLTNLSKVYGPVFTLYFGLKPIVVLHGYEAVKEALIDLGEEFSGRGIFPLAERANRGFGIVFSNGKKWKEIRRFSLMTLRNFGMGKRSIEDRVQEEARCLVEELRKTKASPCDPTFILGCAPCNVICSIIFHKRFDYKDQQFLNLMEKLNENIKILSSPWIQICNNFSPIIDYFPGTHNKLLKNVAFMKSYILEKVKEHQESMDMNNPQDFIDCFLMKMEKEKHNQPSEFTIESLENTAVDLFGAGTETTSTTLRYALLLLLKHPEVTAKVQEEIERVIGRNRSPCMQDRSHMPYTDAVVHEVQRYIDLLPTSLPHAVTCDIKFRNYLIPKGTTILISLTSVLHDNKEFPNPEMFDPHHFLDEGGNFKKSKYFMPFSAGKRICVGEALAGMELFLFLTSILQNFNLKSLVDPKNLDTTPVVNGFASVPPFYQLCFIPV

COCC(=O)N1CCC2(CC1)CCN(c1ccc(-c3ccccc3)cc1)CC2
Potency [1]: > 11.4 µM
activity change, negative = inhibition [2]: -8.62%
activity change, negative = inhibition [3]: 2.65%
activity, negative = inhibition [4]: -21.1%
Potency [5]: > 46 µM
Potency [6]: inactive
Potency [7]: inactive
Potency [8]: inactive
outcome [9]: inactive

O=C(Nc1cccc(F)c1)N1CC2(CCN(C(=O)c3ccncc3)CC2)C1
Potency [1]: > 11.4 µM
activity change, negative = inhibition [2]: -11.4%
activity change, negative = inhibition [3]: 9.26%
activity, negative = inhibition [4]: 1.8%
Potency [5]: > 46 µM
Potency [6]: inactive
Potency [7]: inactive
Potency [10]: inactive
outcome [9]: inactive

COc1ccc(C(=O)N2CCC[C@@]3(CCN(C(=O)Nc4cccc(F)c4)C3)C2)cc1
Potency [1]: > 11.4 µM
activity change, negative = inhibition [2]: -10.8%
activity change, negative = inhibition [3]: 2.1%
activity, negative = inhibition [4]: -4.78%
Potency [5]: > 46 µM
Potency [7]: inactive
outcome [9]: inactive

CC(=O)N1CCC2(CC1)CCN(c1ccccc1)CC2
Potency [1]: > 11.4 µM
activity change, negative = inhibition [2]: 16.1%
activity change, negative = inhibition [3]: -0.227%
activity, negative = inhibition [4]: 2.99%
Potency [5]: > 46 µM
Potency [6]: inactive
Potency [7]: inactive
activation [11]: -2.78%
outcome [9]: inactive

COCC(=O)N1CCC2(CCN(Cc3cc(C(F)(F)F)cc(C(F)(F)F)c3)CC2)CC1
Potency [1]: > 11.4 µM
activity change, negative = inhibition [2]: 4.92%
activity change, negative = inhibition [3]: -3.18%
activity, negative = inhibition [4]: 8.32%
Potency [5]: > 46 µM
Potency [6]: inactive
Potency [7]: inactive
outcome [9]: inactive

O=C(c1cccc(F)c1)N1CCC2(CCCN(c3ccccc3)C2)CC1
Potency [1]: > 11.4 µM
activity change, negative = inhibition [2]: -4.36%
activity change, negative = inhibition [3]: -1.29%
activity, negative = inhibition [4]: -11.8%
Potency [5]: > 46 µM
Potency [6]: inactive
Potency [7]: inactive
Potency [12]: inactive
Potency [10]: 5.01 µM (active)
activation [11]: -3.27%
outcome [9]: inactive

COc1ccc(Oc2ncc3nc(C)c(=O)n(C4CC4)c3n2)cc1
Potency [1]: > 11.4 µM
activity change, negative = inhibition [2]: -0.17%
activity change, negative = inhibition [3]: -5.38%
activity, negative = inhibition [4]: -4.78%
Potency [5]: > 46 µM
Potency [6]: inactive
Potency [7]: inactive
activation [11]: -6.35%
outcome [9]: inactive

N#Cc1cccc(NC(=O)N2CCC3(CC2)CCN(C(=O)c2cnccn2)CC3)c1
Potency [1]: > 11.4 µM
activity change, negative = inhibition [2]: -8.55%
activity change, negative = inhibition [3]: -3%
activity, negative = inhibition [4]: 2.13%
Potency [5]: > 46 µM
Potency [6]: inactive
Potency [7]: inactive
outcome [9]: inactive

O=C(c1cccc(F)c1)N1CCC[C@@]2(CCN(Cc3ccncc3)C2)C1
Potency [1]: > 11.4 µM
activity change, negative = inhibition [2]: -12%
activity change, negative = inhibition [3]: -14.7%
activity, negative = inhibition [4]: -0.901%
Potency [5]: > 46 µM
Potency [7]: inactive
Potency [8]: 3.16 µM (active)
Potency [12]: inactive
outcome [9]: inactive

Cn1cccc1C(=O)N1CCC[C@@]2(CCN(c3cccc(-c4ccccc4)c3)C2)C1
Potency [1]: > 11.4 µM
activity change, negative = inhibition [2]: -10.7%
activity change, negative = inhibition [3]: -10.5%
activity, negative = inhibition [4]: -14.4%
Potency [5]: > 46 µM
Potency [8]: 7.94 µM (active)
Potency [12]: inactive
outcome [9]: inactive

O=C(Nc1cccc(F)c1)N1CCC2(CC1)CCN(C(=O)c1ccncc1)CC2
Potency [1]: > 11.4 µM
activity change, negative = inhibition [2]: -9.1%
activity change, negative = inhibition [3]: -6.93%
activity, negative = inhibition [4]: -7.63%
Potency [5]: > 46 µM
Potency [6]: inactive
Potency [7]: inactive
Potency [12]: inactive
outcome [9]: inactive

COc1ccc(C(=O)N2CCC[C@@]3(CCN(Cc4nccs4)C3)C2)cc1
Potency [1]: > 11.4 µM
activity change, negative = inhibition [2]: -5.52%
activity change, negative = inhibition [3]: -6.27%
activity, negative = inhibition [4]: -1.52%
Potency [5]: > 46 µM
Potency [6]: inactive
Potency [7]: inactive
outcome [9]: inactive

O=S(=O)(c1ccccc1)N1CCC2(CCCN(c3ccccc3)C2)CC1
Potency [1]: > 11.4 µM
activity change, negative = inhibition [2]: 17.4%
activity change, negative = inhibition [3]: -15.8%
activity, negative = inhibition [4]: 7.82%
Potency [5]: > 46 µM
Potency [6]: inactive
Potency [7]: inactive
Potency [13]: 1.26 µM (active)
Potency [12]: inactive
Potency [10]: 1.58 µM (active)
outcome [9]: inactive

N#Cc1cccc(NC(=O)N2CC[C@@]3(CCCN(C(=O)c4csnn4)C3)C2)c1
Potency [1]: > 11.4 µM
activity change, negative = inhibition [2]: -20.4%
activity change, negative = inhibition [3]: 10.2%
activity, negative = inhibition [4]: -5.12%
Potency [5]: > 46 µM
Potency [6]: inactive
Potency [7]: inactive
outcome [9]: inactive

COc1ccc(C(=O)N2CCC3(CCN(Cc4nccs4)CC3)CC2)cc1
Potency [1]: > 11.4 µM
activity change, negative = inhibition [2]: -14.6%
activity change, negative = inhibition [3]: -8.01%
activity, negative = inhibition [4]: -11.9%
Potency [5]: > 46 µM
Potency [6]: inactive
Potency [7]: inactive
Potency [8]: inactive
outcome [9]: inactive

O=C(c1ccco1)N1CCC[C@@]2(CCN(c3cccc(-c4ccccc4)c3)C2)C1
Potency [1]: > 11.4 µM
activity change, negative = inhibition [2]: -1.52%
activity change, negative = inhibition [3]: -22.9%
activity, negative = inhibition [4]: 3.03%
Potency [5]: > 46 µM
Potency [13]: 5.01 µM (active)
outcome [9]: inactive
